# Where “and” joins values, the source holds several entries; their conditions need not be identical. Identical values can stand only once. Unmarked numbers belong to inactive results. Inconclusive results are not listed. Calls of active or inactive are those of the source. Unless noted, the call rests on the fitted dose curve; in most records, active means well fitted inhibition curve with a large enough effect; inconclusive means small, poorly fitted or top-dose-only effect; inactive means flat fitted curve, though single readings scatter.
# Legend:
# [1] = Drug repurposing screens with cells derived from glioblastoma tumor samples (AID 1345199); conditions: GBM patient neurospheres viability, ATP luminescence, 48 h; further: nearly all actives have a fitted effect of over 40% in size; further: potency means the concentration at half of the fitted maximal effect; on activity, negative = cell killing: on the % scale 0 is the no-effect control and ±100 the full control effect
# Method in brief: (§1)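 Four patient lines of CD133+ GBM neurospheres were screened at several concentrations; hits were retested in those lines plus three slower-growing GBM lines, using 48-hour treatment and ATP-based viability.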
# astro = control astrocytes; experiment: as above; conditions: viability, ATP luminescence, 48 h; series mostly up to 45.9 µM
# Method in brief: as §1
# [2] = biological target: Nuclear receptor subfamily 1 group I member 2 (Rattus norvegicus) (UniProt Q9R1A7); experiment: qHTS assay for small molecule activators of the rat pregnane X receptor (rPXR) signaling pathway (AID 651751; call rule not given here; further: 0% is about no effect); conditions: rPXR reporter cells, luciferase (One-Glo), 24 h
# Chain of Nuclear receptor subfamily 1 group I member 2 (Rattus norvegicus) (Q9R1A7 whole entry, looked up): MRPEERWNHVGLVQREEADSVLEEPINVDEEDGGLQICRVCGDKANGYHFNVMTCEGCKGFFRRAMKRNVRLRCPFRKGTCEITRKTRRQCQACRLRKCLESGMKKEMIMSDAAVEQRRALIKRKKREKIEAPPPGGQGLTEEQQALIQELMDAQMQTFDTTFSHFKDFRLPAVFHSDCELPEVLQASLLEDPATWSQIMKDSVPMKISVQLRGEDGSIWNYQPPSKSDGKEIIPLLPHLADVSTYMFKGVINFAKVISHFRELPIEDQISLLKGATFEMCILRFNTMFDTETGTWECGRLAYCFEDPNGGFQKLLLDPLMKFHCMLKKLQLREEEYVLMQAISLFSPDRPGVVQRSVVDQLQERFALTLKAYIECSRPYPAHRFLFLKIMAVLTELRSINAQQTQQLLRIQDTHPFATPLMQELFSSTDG
# [3] = qHTS assay for small molecule activators of the human pregnane X receptor (PXR) signaling pathway (AID 720659; call rule not given here; further: 0% is about no effect); conditions: DPX-2 HepG2 CYP3A4-luciferase, 24 h; series mostly up to 92.3 µM
# [4] = at 45.9 µM (top of the series), tumour line B
# [5] = at 45.9 µM (top of the series), tumour line D
# [6] = at 46.1 µM (top of the series), tumour line C
compound,measurement,setting,value
O=C(O)Cc1nn(Cc2ccc(Br)cc2F)c(=O)c2ccccc12,"activity, negative = cell killing",[1]; [4],-21.4%
same,"activity, negative = cell killing",[1]; [5],-12.1%
same,Potency,astro,inactive
COc1ccccc1N1CCN(CCCC(=O)c2ccc(F)cc2)CC1,"activity, negative = cell killing",[1]; [4],-16%
same,Potency,[1]; tumour line A,10 µM (active)
same,Potency,astro,inactive
CN(C)CCC=C1c2ccccc2C(C)(C)c2ccccc21,Potency,astro,17.8 µM (active)
CC(=O)Nc1ccc(NC(=S)NC(=O)c2ccc(C(C)(C)C)cc2)cc1,Potency,astro,3.98 µM (active)
CC(C)C[C@H](NC(=O)[C@@H](Cc1c[nH]c2ccccc12)NC(=O)[C@H](Cc1ccc(O)cc1)NC(=O)[C@H](CO)NC(=O)[C@H](Cc1c[nH]c2ccccc12)NC(=O)[C@H](Cc1cnc[nH]1)NC(=O)[C@@H]1CCC(=O)N1)C(=O)N[C@@H](CCCN=C(N)N)C(=O)N1CCC[C@@H]1C(=O)NCC(N)=O,"activity, negative = cell killing",[1]; [4],-6.78%
same,"activity, negative = cell killing",[1]; [6],-22.9%
same,Potency,astro,inactive
COC(=O)CC[C@H](N)C(=O)O,"activity, negative = cell killing",[1]; [4],-13.7%
same,"activity, negative = cell killing",[1]; [5],-12.9%
same,Potency,astro,inactive
O=C(CCCN1CCN2CCCC2C1)c1ccc(F)cc1 (stereo not drawn),Potency,astro,inactive
O=C(c1cc2ccccc2o1)N1CCN(Cc2ccccc2)CC1,"activity, negative = cell killing",[1]; [4],-15.4%
same,Potency,[1]; tumour line A,11.2 µM (active)
same,Potency,astro,inactive
C=C1[C@@H]2CC[C@@H](C2)C1(C)C,"activity, negative = cell killing",[1]; [4],-1.58%
same,"activity, negative = cell killing",[1]; [5],-22%
same,Potency,astro,inactive
Cc1cc(-c2ccc(N=Nc3ccc4c(S(=O)(=O)O)cc(S(=O)(=O)O)c(N)c4c3O)c(C)c2)ccc1N=Nc1ccc2c(S(=O)(=O)O)cc(S(=O)(=O)O)c(N)c2c1O,Potency,astro,17.8 µM (active)
O=C(NNCS(=O)(=O)O)c1ccncc1,"activity, negative = cell killing",[1]; [4],-4.21%
same,"activity, negative = cell killing","[1]; at 46 µM (top of the series), tumour line A",-67.1%
same,Potency,astro,inactive
Cc1ccccn1,"activity, negative = cell killing",[1]; [4],-10.1%
same,"activity, negative = cell killing",[1]; [6],-22.4%
same,Potency,astro,inactive
CN=C1C=CC(=C(c2ccc(N(C)C)cc2)c2ccc(N(C)C)cc2)C=C1,Potency,astro,11.2 µM (active)
C[N@+]12CCCC[C@@H]1CCC(=C(c1cccs1)c1cccs1)C2,Potency,astro,inactive
CC(C)OC(=O)Nc1ccc2nc(-c3cscn3)[nH]c2c1,Potency,astro,2.82 µM (active)
CCCCCCCCCCCCCCCCOCCOCCOCCOCCOCCOCCOCCOCCOCCOCCOCCOCCOCCOCCOCCOCCOCCOCCOCCOCCO,Potency,astro,3.16 µM (active)
C=C[C@]1(C)C[C@@H](OC(=O)CSCCN(CC)CC)[C@]2(C)[C@H](C)CC[C@]3(CCC(=O)[C@H]32)[C@@H](C)[C@@H]1O,"activity, negative = cell killing",[1]; [4],-23.5%
same,Potency,[1]; tumour line A,7.94 µM (active)
same,Potency,astro,inactive
CS(=O)(=O)c1ccc([C@@H](O)[C@@H](COC(=O)CN)NC(=O)C(Cl)Cl)cc1,"activity, negative = cell killing",[1]; [4],-20.1%
same,"activity, negative = cell killing",[1]; [6],-21.6%
same,Potency,astro,inactive
Cc1cc(-c2ccc(N=Nc3c(S(=O)(=O)O)cc4cc(S(=O)(=O)O)cc(N)c4c3O)c(C)c2)ccc1N=Nc1c(S(=O)(=O)O)cc2cc(S(=O)(=O)O)cc(N)c2c1O,Potency,astro,8.91 µM (active)
CC[C@@H](C(=O)[C@@H](C)[C@@H](O)[C@H](C)[C@@H]1O[C@@H]([C@@H](CC)C(=O)O)CC[C@@H]1C)[C@H]1O[C@]2(C=C[C@@H](O)[C@]3(CC[C@@](C)([C@H]4CC[C@](O)(CC)[C@H](C)O4)O3)O2)[C@H](C)C[C@@H]1C,Potency,astro,7.94 µM (active)
CCN(CC)CCC(=O)N1c2ccccc2Sc2ccc(C(F)(F)F)cc21,Potency,astro,inactive
C=C1CC[C@H](O)CC1=C/C=C1\CCC[C@]2(C)[C@@H]([C@H](C)CC[C@@H](O)C(C)(C)O)CC[C@@H]12,"activity, negative = cell killing",[1]; [4],-20.7%
same,Potency,[1]; tumour line A,8.91 µM (active)
same,Potency,astro,inactive
CCC(=O)c1ccc2c(c1)N(CCCN1CCN(CCO)CC1)c1ccccc1S2,Potency,astro,17.8 µM (active)
CNC(C)CCC=C(C)C (stereo not drawn),"activity, negative = cell killing",[1]; [4],-23.7%
same,Potency,[1]; tumour line A,11.2 µM (active)
same,Potency,astro,inactive
O=c1n(CC2CO2)c(=O)n(CC2CO2)c(=O)n1CC1CO1 (stereo not drawn),max response,[2],-7.41% and -4.4%
same,outcome,[3],inactive
CCN(CC)CCOc1ccc2nc(N(C)C)sc2c1,Potency,astro,inactive
CN(C)C(=O)CCSC(SCCC(=O)O)c1cccc(/C=C/c2ccc3ccc(Cl)cc3n2)c1 (stereo not drawn),Potency,astro,17.8 µM (active)
COc1ccc2nc(NC(=O)Nc3ccccc3)sc2c1,Potency,astro,7.94 µM (active)

# Reference: PubChem BioAssay (NCATS)
